Records with an inconclusive call do not appear. Active and inactive are the calls of the source. Unless noted, calls follow the shape of the dose curve; as a rule, active = well fitted curve in the direction sought with a large enough effect in the repeat runs; inconclusive = weak or mixed curves; inactive = no such curve, though single readings can be large; an effect the other way counts as inactive or inconclusive.
Tests used:
[1] = target: Thyrotropin-releasing hormone receptor (Homo sapiens) (UniProt P34981); test: qHTS assay to identify small molecule agonists of the thyrotropin-releasing hormone receptor (TRHR) signaling pathway (AID 1346891; calls by dose curve;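 also: HEK293 cells expressing TRHR with calcium dye readout; series mostly up to about 58 µM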)
Thyrotropin-releasing hormone receptor (Homo sapiens), sequence (P34981 whole entry, looked up): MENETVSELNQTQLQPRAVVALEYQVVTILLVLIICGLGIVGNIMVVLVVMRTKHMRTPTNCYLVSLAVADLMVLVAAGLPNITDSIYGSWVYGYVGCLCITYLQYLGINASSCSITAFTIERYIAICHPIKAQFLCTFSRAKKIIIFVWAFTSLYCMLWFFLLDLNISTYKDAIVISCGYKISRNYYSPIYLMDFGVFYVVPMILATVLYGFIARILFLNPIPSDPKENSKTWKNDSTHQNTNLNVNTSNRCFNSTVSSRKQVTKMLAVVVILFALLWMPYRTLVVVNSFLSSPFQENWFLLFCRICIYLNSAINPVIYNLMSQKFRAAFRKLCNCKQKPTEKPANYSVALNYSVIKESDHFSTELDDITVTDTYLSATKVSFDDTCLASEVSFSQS
Outline: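 Kinetic fluorescence (3 min, 1 s intervals) reported intracellular calcium after compound transfer onto TRHR-Hek293 cells pre-loaded with dye for 2 h at 37 °C.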

[2] = Human pregnane X receptor (PXR) small molecule agonists, qHTS cell viability counter screen (AID 1346977); also: nearly all actives have a fitted effect of over 50% in size
Outline: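 HepG2 cells stably carrying the PXR-Luc reporter are cultured with 5% charcoal-stripped FBS and treated with compounds for 24hr. CellTiter-Fluor is added at 23hr and fluorescence is read after 1hr.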

[3] = Caspase-3/7 induction in HepG2 cells by small molecules, qHTS assay (AID 1346978); also: nearly all actives have a fitted effect of over 15% in size
Outline: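 Wild-type HepG2 cells (2,000/well) were settled 5 h at 37 C, 5% CO2, then exposed to compounds in DMSO for 17 h. Caspase-3/7 activity was read by luminescence 30 min after adding Caspase-Glo 3/7 reagent at room temperature.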

[4] = Caspase-3/7 induction in CHO-K1 cells by small molecules, qHTS cell viability counter screen (AID 1346979); also: nearly all actives have a fitted effect of over 35% in size
Outline: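 Seeding: 1,500 CHO-K1 cells/well. Rest: 5hr, 37C. Treatment: compounds in DMSO, 16hr. Read: CellTiter-Fluor, 1hr, fluorescence.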

[5] = Caspase-3/7 induction in CHO-K1 cells by small molecules, qHTS assay (AID 1346980); also: nearly all actives have a fitted effect of over 15% in size
Outline: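 Wild-type cells were seeded at 1,500 per well and settled 5 hr at 37 C, 5% CO2, then exposed to DMSO-dissolved compounds for 17 hr. Caspase-Glo 3/7 reagent was added, and luminescence was read after 30min at room temperature.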

[6] = Caspase-3/7 induction in HepG2 cells by small molecules, qHTS cell viability counter screen (AID 1346981); also: series mostly up to about 92 µM; nearly all actives have a fitted effect of over 30% in size
Outline: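 Steps: seed 2,000 HepG2 cells per well; incubate 5 hr at 37 C; pin-add compounds in DMSO; incubate 16 hr; add CellTiter-Fluor; after 1 hr at 37 C and 5% CO2, read fluorescence.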

[7] = target: Nuclear receptor subfamily 1 group I member 2 (Homo sapiens) (UniProt O75469); test: Human pregnane X receptor (PXR) small molecule agonists, qHTS assay (AID 1346982); also: nearly all actives have a fitted effect of over 35% in size; also: potency is read from the fitted curve at half-maximal effect
Nuclear receptor subfamily 1 group I member 2 (Homo sapiens), sequence (O75469 whole entry, looked up): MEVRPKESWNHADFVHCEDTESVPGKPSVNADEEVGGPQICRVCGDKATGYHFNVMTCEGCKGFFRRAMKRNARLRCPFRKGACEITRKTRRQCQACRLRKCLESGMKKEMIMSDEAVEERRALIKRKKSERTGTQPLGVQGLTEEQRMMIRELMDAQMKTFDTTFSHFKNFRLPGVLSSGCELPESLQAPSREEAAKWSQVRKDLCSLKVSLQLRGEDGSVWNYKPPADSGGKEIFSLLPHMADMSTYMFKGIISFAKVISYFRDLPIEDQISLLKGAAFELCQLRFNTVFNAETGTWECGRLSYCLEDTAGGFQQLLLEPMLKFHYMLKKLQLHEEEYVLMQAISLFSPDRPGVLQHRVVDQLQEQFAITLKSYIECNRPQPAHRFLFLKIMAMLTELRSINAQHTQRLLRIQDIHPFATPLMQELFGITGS
Outline: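 Agonist mode qHTS: PXR-Luc HepG2 cells plated 5 hr before DMSO-dissolved compounds were pinned in, cultured 24 hr at 37 C, 5% CO2; ONE-Glo luminescence readout.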

[8] = target: Nuclear receptor subfamily 1 group I member 2 (Rattus norvegicus) (UniProt Q9R1A7); test: Rat pregnane X receptor (rPXR) activation by small molecules, qHTS assay (AID 1346983); settings: rPXR luciferase reporter cells, One-Glo luminescence, 24 h; max activation: active compounds read high; also: nearly all actives have a fitted effect of over 20% in size
Nuclear receptor subfamily 1 group I member 2 (Rattus norvegicus), sequence (Q9R1A7 whole entry, looked up): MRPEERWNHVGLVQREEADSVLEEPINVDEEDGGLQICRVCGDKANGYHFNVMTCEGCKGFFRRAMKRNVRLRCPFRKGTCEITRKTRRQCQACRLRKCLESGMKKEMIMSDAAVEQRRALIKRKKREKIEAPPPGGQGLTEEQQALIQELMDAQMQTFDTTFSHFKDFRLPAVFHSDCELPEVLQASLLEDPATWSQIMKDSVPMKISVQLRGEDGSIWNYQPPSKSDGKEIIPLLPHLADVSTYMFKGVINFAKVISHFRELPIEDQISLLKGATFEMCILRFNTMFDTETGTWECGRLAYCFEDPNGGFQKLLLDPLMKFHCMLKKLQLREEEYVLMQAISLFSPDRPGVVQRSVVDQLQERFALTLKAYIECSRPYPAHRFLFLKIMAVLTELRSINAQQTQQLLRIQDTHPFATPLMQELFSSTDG
Outline: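 Cell-based rPXR luciferase reporter assay, 2,000 cells per well, rested 5hr at 37 C before compound addition in DMSO, then 24 hr at 37 C. One-Glo reagent was added and luminescence read after 30 min at room temperature.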

[9] = target: Nuclear receptor subfamily 1 group I member 2 (Homo sapiens) (UniProt O75469); test: CYP3A4 induction through human pregnane X receptor (PXR) by small molecules, qHTS assay (AID 1346984); also: nearly all actives have a fitted effect of over 40% in size
Outline: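 Steps: seed DPX-2 cells, 5 hr at 37C; pin-transfer compounds; 24 hr at 37C; add Luciferin-IPA (3uM final), 3 hr at 37C; add One-Glo, 30 min RT; read luminescence.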

[10] = target: Nuclear receptor subfamily 1 group I member 2 (Homo sapiens) (UniProt O75469); test: Human pregnane X receptor (PXR) activation by small molecules, qHTS assay (AID 1346985); also: nearly all actives have a fitted effect of over 40% in size
Outline: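 DPX-2 cells (HepG2 co-transfected with a PXR response element and a CYP3A4-promoter luciferase construct) were seeded at 2,000 per well, rested 5 hr at 37C, then exposed to DMSO-dissolved compounds for 24 hr. Activation was read as luciferase luminescence.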

[11] = target: Cytochrome P450 2D6 (Homo sapiens) (UniProt P10635); test: Cytochrome P450 Family 2 Subfamily D Member 6 (CYP2D6) small molecule antagonists: luciferase reporter qHTS assay (AID 1671196); also: nearly all actives have a fitted effect of over 50% in size; also: potency is read from the fitted curve at half-maximal effect
Cytochrome P450 2D6 (Homo sapiens), sequence (P10635 whole entry, looked up): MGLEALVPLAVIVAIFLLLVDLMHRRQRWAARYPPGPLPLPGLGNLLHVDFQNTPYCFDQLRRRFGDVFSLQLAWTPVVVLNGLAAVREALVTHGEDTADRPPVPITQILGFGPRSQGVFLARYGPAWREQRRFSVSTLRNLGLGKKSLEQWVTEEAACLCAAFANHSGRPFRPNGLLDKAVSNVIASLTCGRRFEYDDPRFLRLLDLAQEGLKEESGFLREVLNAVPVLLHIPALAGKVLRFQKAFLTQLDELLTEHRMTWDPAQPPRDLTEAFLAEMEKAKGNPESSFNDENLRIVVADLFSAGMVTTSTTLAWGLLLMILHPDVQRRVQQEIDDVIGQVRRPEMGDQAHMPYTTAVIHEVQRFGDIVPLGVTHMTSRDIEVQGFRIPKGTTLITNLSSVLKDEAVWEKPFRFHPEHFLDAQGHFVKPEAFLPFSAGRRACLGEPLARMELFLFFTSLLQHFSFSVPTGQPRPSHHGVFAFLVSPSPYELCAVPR
Outline: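 P450-Glo format: CYP2D6 converts a proluciferin substrate to luciferin in an NADPH-driven reaction lasting 1 h at room temperature. Light output, proportional to CYP2D6 activity, reflects interference by test chemicals.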

[12] = target: Cytochrome P450 2C9 (Homo sapiens) (UniProt P11712); test: Cytochrome P450 Family 2 Subfamily C Member 9 (CYP2C9) small molecule antagonists: luciferase reporter qHTS assay (AID 1671198); also: nearly all actives have a fitted effect of over 50% in size; also: potency is read from the fitted curve at half-maximal effect
Cytochrome P450 2C9 (Homo sapiens), sequence (P11712 whole entry, looked up): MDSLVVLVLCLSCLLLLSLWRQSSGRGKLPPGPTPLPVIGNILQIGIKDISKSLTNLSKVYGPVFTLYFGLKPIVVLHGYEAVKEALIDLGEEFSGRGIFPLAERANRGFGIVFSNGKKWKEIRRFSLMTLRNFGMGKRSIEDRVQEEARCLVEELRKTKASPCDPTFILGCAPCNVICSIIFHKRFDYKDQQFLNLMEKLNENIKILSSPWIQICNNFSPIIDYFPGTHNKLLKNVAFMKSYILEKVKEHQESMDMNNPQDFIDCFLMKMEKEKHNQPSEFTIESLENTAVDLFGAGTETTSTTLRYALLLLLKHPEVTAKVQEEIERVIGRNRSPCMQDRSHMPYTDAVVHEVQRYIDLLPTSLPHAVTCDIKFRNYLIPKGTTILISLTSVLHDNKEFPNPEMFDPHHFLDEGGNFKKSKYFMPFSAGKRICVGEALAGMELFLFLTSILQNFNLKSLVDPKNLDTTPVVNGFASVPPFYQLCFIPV
Outline: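 CYP2C9 activity was measured with a P450-Glo proluciferin substrate. Enzyme–substrate mix was held with compound for 10 min at room temperature, then NADPH regeneration solution was added for 1 h at 37C. Luciferin product was read as luminescence.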

[13] = target: Cytochrome P450 1A2 (Homo sapiens) (UniProt P05177); test: Cytochrome P450 Family 1 Subfamily A Member 2 (CYP1A2) small molecule antagonists: luciferase reporter qHTS assay (AID 1671199); also: nearly all actives have a fitted effect of over 50% in size; also: potency is read from the fitted curve at half-maximal effect
Cytochrome P450 1A2 (Homo sapiens), sequence (P05177 whole entry, looked up): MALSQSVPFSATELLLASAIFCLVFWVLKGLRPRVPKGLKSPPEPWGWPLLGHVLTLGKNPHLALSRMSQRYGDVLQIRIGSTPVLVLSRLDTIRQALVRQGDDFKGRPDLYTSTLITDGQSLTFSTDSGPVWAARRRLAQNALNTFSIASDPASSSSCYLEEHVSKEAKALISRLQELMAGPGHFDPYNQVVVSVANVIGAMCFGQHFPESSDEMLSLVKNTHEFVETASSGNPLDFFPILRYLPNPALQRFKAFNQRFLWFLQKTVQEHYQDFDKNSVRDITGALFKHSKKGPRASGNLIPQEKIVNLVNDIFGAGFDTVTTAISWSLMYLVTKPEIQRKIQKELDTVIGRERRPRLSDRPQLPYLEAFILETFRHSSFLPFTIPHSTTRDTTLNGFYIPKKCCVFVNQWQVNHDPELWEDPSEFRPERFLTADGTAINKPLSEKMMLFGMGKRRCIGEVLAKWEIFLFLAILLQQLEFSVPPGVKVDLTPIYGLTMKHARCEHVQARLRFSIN
Outline: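 Inhibition of CYP1A2 conversion of proluciferin to luciferin, detected by luminescence. Reaction run 1 h at room temperature with NADPH regeneration after brief compound preincubation.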

[14] = target: Voltage-gated inwardly rectifying potassium channel KCNH2 (Homo sapiens) (UniProt Q12809); test: Human Ether-a-go-go-Related Gene (hERG) channel small molecule antagonists: fluorescence cell-based qHTS assay (AID 1671200)
Voltage-gated inwardly rectifying potassium channel KCNH2 (Homo sapiens), sequence (Q12809 whole entry, looked up): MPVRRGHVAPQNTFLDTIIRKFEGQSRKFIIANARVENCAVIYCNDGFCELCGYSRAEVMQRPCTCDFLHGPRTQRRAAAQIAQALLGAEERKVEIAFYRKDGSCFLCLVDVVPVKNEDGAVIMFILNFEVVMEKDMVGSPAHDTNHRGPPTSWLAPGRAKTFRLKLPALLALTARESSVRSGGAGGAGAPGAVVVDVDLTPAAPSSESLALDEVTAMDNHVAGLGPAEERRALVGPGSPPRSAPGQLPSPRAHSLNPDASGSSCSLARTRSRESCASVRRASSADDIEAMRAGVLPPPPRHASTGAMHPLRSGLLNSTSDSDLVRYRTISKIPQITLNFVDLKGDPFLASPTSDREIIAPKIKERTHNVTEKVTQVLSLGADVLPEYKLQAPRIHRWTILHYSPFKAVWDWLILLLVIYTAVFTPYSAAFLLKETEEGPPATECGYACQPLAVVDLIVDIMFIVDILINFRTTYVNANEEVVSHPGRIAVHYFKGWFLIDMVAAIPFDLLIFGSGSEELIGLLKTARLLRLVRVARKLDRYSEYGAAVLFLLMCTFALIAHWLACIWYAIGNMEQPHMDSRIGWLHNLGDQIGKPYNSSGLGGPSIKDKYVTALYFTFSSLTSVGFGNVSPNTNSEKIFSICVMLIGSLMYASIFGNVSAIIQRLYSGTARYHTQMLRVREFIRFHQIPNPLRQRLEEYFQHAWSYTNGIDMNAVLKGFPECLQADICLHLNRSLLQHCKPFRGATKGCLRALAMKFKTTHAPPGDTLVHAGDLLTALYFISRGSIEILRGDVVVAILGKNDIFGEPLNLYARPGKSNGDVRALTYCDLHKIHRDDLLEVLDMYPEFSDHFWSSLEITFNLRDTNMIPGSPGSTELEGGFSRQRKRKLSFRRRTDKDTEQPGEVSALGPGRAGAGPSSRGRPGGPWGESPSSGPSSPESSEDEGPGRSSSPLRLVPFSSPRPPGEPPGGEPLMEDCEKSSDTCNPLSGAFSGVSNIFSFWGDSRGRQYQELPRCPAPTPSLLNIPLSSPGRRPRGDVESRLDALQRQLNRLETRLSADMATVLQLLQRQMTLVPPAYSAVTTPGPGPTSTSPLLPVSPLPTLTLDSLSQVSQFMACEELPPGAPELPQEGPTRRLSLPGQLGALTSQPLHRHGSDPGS
Outline: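 First, 1000 cells per well are seeded and cultured overnight at 37 C. Next, FluxOR II dye is loaded for 1 h at room temperature, protected from light. After 10 more minutes, stimulus is added and fluorescence is read.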

[15] = target: Cytochrome P450 3A4 (Homo sapiens) (UniProt P08684); test: Cytochrome P450 Family 3 Subfamily A Member 4 (CYP3A4) small molecule antagonists: luciferase reporter qHTS assay (AID 1671201); also: nearly all actives have a fitted effect of over 50% in size; also: potency is read from the fitted curve at half-maximal effect
Cytochrome P450 3A4 (Homo sapiens), sequence (P08684 whole entry, looked up): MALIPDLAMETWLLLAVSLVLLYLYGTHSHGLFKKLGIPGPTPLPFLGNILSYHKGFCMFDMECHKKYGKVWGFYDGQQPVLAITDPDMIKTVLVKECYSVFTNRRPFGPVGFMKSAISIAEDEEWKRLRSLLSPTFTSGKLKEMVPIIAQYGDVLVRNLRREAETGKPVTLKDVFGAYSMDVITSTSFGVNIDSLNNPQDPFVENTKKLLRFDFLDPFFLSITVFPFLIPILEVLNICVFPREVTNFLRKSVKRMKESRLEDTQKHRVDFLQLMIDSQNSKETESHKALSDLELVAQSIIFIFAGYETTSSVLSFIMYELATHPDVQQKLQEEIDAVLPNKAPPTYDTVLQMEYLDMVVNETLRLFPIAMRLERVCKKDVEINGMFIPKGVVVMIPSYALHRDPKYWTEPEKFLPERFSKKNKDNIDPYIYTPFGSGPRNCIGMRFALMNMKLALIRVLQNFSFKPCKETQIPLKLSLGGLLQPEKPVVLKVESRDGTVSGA
Outline: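 Enzyme and proluciferin substrate are mixed with test chemicals for 10 min, then NADPH regeneration system drives turnover for 1 h at room temperature. A detection reagent halts the reaction; luminescence after 20 min gives relative activity.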

[16] = target: Cytochrome P450 2C19 (Homo sapiens) (UniProt P33261); test: Cytochrome P450 Family 2 Subfamily C Member 19 (CYP2C19) small molecule antagonists: luciferase reporter qHTS assay (AID 1671197); also: nearly all actives have a fitted effect of over 65% in size; also: potency is read from the fitted curve at half-maximal effect
Cytochrome P450 2C19 (Homo sapiens), sequence (P33261 whole entry, looked up): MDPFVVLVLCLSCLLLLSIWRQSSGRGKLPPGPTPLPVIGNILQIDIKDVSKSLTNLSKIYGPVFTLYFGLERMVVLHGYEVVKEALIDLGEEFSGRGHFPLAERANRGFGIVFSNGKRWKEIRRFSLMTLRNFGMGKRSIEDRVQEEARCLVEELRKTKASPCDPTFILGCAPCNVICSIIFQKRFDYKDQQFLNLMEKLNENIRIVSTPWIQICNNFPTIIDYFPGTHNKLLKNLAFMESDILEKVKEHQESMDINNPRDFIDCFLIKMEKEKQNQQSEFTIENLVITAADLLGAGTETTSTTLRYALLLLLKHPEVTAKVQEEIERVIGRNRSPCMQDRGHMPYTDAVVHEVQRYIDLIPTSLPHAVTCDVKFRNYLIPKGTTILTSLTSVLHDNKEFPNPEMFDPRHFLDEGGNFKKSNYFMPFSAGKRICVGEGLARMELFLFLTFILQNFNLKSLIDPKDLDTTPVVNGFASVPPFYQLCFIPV
Outline: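 First, compounds are pinned into enzyme-substrate mix and held 10 min at room temperature. Second, NADPH regeneration solution is added and plates incubate 1 h at 37C. Third, detection reagent is added and luminescence read after 20 min.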
% is scaled to controls: 0 for no effect and ±100 for the full control effect.

CCN(CC)C(=O)c1ccc(O)c(OC)c1
inactive: outcome [1] | Potency [2] | outcome [3] | Potency [4] | outcome [5] | outcome [6] | Potency [7] | max activation [8] -5.72% | Potency [9] | Potency [10] | Potency [11] | Potency [12] | Potency [13] | Potency [14] | Potency [15]

C=CCn1c(=O)n([C@@H]2O[C@H](CO)[C@@H](O)[C@H]2O)c2nc(N)[nH]c(=O)c21
inactive: outcome [1] | Potency [2] | outcome [3] | Potency [4] | outcome [5] | outcome [6] | Potency [7] | max activation [8] -4.51% | Potency [9] | Potency [10] | Potency [11] | Potency [16] | Potency [12] | Potency [14] | Potency [15]

C1COCCO1
active: Potency [16] 36.4 µM
inactive: outcome [1] | Potency [2] | outcome [3] | Potency [4] | outcome [5] | outcome [6] | Potency [7] | Potency [11] | Potency [14] | Potency [15]

NC(=O)c1c(Cl)cccc1Cl
inactive: outcome [1] | Potency [2] | outcome [3] | Potency [4] | outcome [5] | outcome [6] | Potency [12] | Potency [14]
active: Potency [7] 0.0611 µM | Potency [11] 31.7 µM | Potency [15] 31.7 µM

c1ccc(SCCSc2ccccc2)cc1
active: Potency [7] 7.63 µM | Potency [16] 3.53 µM
inactive: outcome [1] | Potency [2] | outcome [3] | Potency [4] | outcome [5] | outcome [6] | Potency [14] | Potency [15]

CCCCN(CCO)CCO
inactive: outcome [1] | Potency [2] | outcome [3] | Potency [4] | outcome [5] | outcome [6] | Potency [7] | Potency [11] | Potency [13] | Potency [14] | Potency [15]

CNC(=O)c1c(I)c(NC(=O)CCCCC(=O)Nc2c(I)c(C(=O)O)c(I)c(C(=O)NC)c2I)c(I)c(C(=O)O)c1I
inactive: outcome [1] | Potency [2] | outcome [3] | Potency [4] | outcome [5] | outcome [6] | Potency [7] | Potency [11] | Potency [12] | Potency [13] | Potency [14] | Potency [15]

CC(O)CN(CCCN(C)C)CCCN(C)C (stereo not drawn)
inactive: outcome [1] | Potency [2] | outcome [3] | Potency [4] | outcome [5] | outcome [6] | Potency [7] | Potency [11] | Potency [12] | Potency [14] | Potency [15]

O=C(O)/C=C/c1ccc(/C=C/C(=O)O)cc1
inactive: outcome [1] | Potency [2] | outcome [3] | Potency [4] | outcome [5] | outcome [6] | Potency [7] | Potency [12] | Potency [13] | Potency [14] | Potency [15]
active: Potency [16] 8.74 µM

CN(C)C(=O)Nc1ccccc1
inactive: outcome [1] | Potency [2] | outcome [3] | Potency [4] | outcome [5] | outcome [6] | Potency [7] | Potency [11] | Potency [12] | Potency [14] | Potency [15]

C=CCSCC1Nc2cc(Cl)c(S(N)(=O)=O)cc2S(=O)(=O)N1 (stereo not drawn)
inactive: outcome [1] | Potency [2] | outcome [3] | Potency [4] | outcome [5] | outcome [6] | max activation [8] 0.305% | Potency [16]

Cc1ccc(Nc2ccc(O)c3c2C(=O)c2ccccc2C3=O)cc1
inactive: outcome [1] | Potency [2] | outcome [3] | Potency [4] | outcome [5] | outcome [6] | Potency [7] | Potency [11] | Potency [16] | Potency [14] | Potency [15]

CC(C)(C)OC(=O)N1C[C@@H](F)C[C@H]1C(=O)O
active: Potency [15] 36.8 µM
inactive: outcome [1] | Potency [2] | outcome [3] | Potency [4] | outcome [5] | outcome [6] | Potency [7] | Potency [11] | Potency [14]

CCCCCCC(CCCCCCCCCCC(=O)OCC(COC(C)=O)OC(C)=O)OC(C)=O (stereo not drawn)
inactive: outcome [1] | Potency [2] | outcome [3] | Potency [4] | outcome [5] | outcome [6] | Potency [7] | Potency [11] | Potency [16] | Potency [14] | Potency [15]

Oc1ccc2c(c1)OC[C@@H](N1CCC(O)(c3ccc(F)cc3)CC1)[C@H]2O
inactive: outcome [1] | Potency [2] | outcome [3] | Potency [4] | outcome [5] | outcome [6] | Potency [14] | Potency [15]
active: Potency [7] 11.9 µM | Potency [16] 3.89 µM | Potency [12] 13.8 µM | Potency [13] 7.76 µM

CCOC(=O)[C@H](CCc1ccccc1)N[C@@H](C)C(=O)N1CCC[C@H]1C(=O)O
inactive: outcome [1] | Potency [2] | outcome [3] | Potency [4] | outcome [5] | outcome [6] | max activation [8] -3.1% | Potency [16] | Potency [14]

NS(=O)(=O)c1cc(C2(O)NC(=O)c3ccccc32)ccc1Cl (stereo not drawn)
inactive: outcome [1] | Potency [2] | outcome [3] | Potency [4] | outcome [5] | outcome [6] | max activation [8] -0.257% | Potency [11] | Potency [14]

COCCOC(=O)CC#N
inactive: outcome [1] | Potency [2] | outcome [3] | Potency [4] | outcome [5] | outcome [6] | Potency [7] | Potency [11] | Potency [13] | Potency [14] | Potency [15]

CCCCC1CCCCC(=O)O1 (stereo not drawn)
inactive: outcome [1] | Potency [2] | outcome [3] | Potency [4] | outcome [5] | outcome [6] | Potency [7] | Potency [11] | Potency [12] | Potency [14] | Potency [15]

CC(=O)CCc1ccc(O)cc1
inactive: outcome [1] | Potency [2] | outcome [3] | Potency [4] | outcome [5] | outcome [6] | Potency [7] | Potency [12] | Potency [13] | Potency [14] | Potency [15]
active: Potency [16] 20 µM

Reference: PubChem BioAssay (Tox21)
